# Sampled rows, rich in hits. Any-hit rate of the full collection: about 2.2%.
# ATXN2 expr inh – reduces ATXN2 reporter expression in HEK-293 cells; HEK-293 ATXN2-luciferase reporter, luminescence, 24 h; Potency, µM (top dose mostly 57 µM), without a hit: at the highest dose activity change, negative = inhibition, hits mostly inhibitors; 360,000 compounds, 0.72% hits; AID 1745845; note: potency is the fitted concentration of half-maximal effect; % is set by controls: 0 for no effect and ±100 for the full control effect; nearly all actives have a fitted effect of over 55% in size
#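 qHTS (up to 57 uM final) was run with 24 h compound exposure of reporter cells at 37 °C. Each well was multiplexed: SteadyGlo luminescence measured ATXN2-luciferase expression after a fluorogenic Gly-Phe-AFC viability readout (25 uM final).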
# LDHA inh – LDHA (human) enzyme inhibition. P00338. purified LDHA, NADH/diaphorase-resazurin fluorescence; active compounds read low. activity change, % (values are at about 110 or 230 µM). 480,000 compounds, 0.15% hits; in the data active = activity change below about -30%; inconclusive = mostly about -25% to -30%;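 note: plate controls were DMSO wells for no effect and wells without enzyme for full effect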
#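 LDH5 2 nM; NADH 0.06 mM, pyruvate 0.2 mM; 200 mM Tris pH 7.4, EDTA, Tween-20; 5 min RT. Detection: diaphorase 0.133 mg/mL + resazurin 37 µM, fluorescence ex540/em590 at 0 and 20 min; normalized to enzyme-free and DMSO wells.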
# TGFb SMAD3 inh – inhibitors of TGF-b signaling; HepG2 CAGA-GFP TGF-b/SMAD3 reporter, GFP fluorescence, 18 h; TGF-beta stimulated, 500 pg/mL final; Potency, µM (series often up to 46.1 µM), for inactives: at the highest dose activity, negative = inhibition, most hits filed as inhibitors; 410,000 compounds, 1.2% hits; AID 588855; note: potency is the fitted concentration of half-maximal effect; % is set by controls: 0 for no effect and ±100 for the full control effect; nearly all actives have a fitted effect of over 65% in size
#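 Cell-based qHTS in HEPG2 carrying a CAGA-GFP Smad reporter; compounds added before 500 pg/mL final TGF-beta, 18 h incubation at 37 degrees C, GFP fluorescence quantified per cell by imaging cytometry.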
# ATXN viability – cell viability loss in ATXN counter-screen; Potency, µM (top dose mostly 56.7 µM), most hits filed as cytotoxic; S2 cells (HEK-293 line with an ATXN2-luciferase reporter) viability, CellTiter-Fluor protease fluorescence, 24 h; AID 651635; 400,000 compounds, 0.49% hits; note: potency is the fitted concentration of half-maximal effect; nearly all actives have a fitted effect of over 40% in size
# mIDH1 inhibitor – inhibitors of human mutant IDH1 R132H. Potency, µM (doses to about 76.6 µM), for inactives: at the top dose activity change, negative = inhibition, most hits filed as inhibitors. IDH1-R132H enzyme, NADPH consumption, diaphorase/resazurin fluorescence. 390,000 compounds, 0.093% hits. AID 602179. O75874; note: potency is the fitted concentration of half-maximal effect; % is set by controls: 0 for no effect and ±100 for the full control effect; nearly all actives have a fitted effect of over 65% in size
# Target sequence (O75874 whole entry R132H, stated change not applied): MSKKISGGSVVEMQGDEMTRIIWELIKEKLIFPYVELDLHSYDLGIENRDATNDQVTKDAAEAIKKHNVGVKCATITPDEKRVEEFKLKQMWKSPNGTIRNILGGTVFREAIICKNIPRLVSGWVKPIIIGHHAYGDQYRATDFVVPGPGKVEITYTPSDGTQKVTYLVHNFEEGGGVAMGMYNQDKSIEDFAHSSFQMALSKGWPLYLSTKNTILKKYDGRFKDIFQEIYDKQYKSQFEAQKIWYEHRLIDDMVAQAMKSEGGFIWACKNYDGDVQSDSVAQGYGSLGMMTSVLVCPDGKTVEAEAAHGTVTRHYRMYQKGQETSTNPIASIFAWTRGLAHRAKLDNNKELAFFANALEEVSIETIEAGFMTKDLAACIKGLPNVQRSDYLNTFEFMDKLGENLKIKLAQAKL
#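 IDH1-R132H (0.5 ug/mL) preincubated 30 min with compound, then NADPH (0.016 mM) and alpha-KG (2 mM) added; 80 min at RT, pH 7.5. Remaining NADPH coupled via diaphorase/resazurin to fluorescence (540/590 nm); concentration-response curves normalized to no-enzyme control.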
# HepG2 tox-1 – HepG2 cytotoxicity, counter-screen for TGF-b inhibitors; HepG2 CAGA-GFP viability, ATP luminescence, 18 h; Potency, µM (doses to about 46.1 µM), for inactives: at the highest dose activity change, negative = cytotoxicity, hits mostly cytotoxic; 410,000 compounds, 0.76% hits; AID 588856; note: potency is the fitted concentration of half-maximal effect
#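 CellTiter-Glo luminescence gave cytotoxicity after 18 hours at 37 degrees C. The cells were HepG2 CAGA-GFP in 1% FBS DMEM, stimulated with 500 pg/mL TGF-beta after compound addition. %Activity was normalised to no-cell wells (complete cell-killing) and DMSO (no toxicity), and curves were fitted and classified.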
# TGFb confirm – TGF-b pathway inhibition, cherry-pick retest; shares compounds with TGFb SMAD3 inh; HepG2 CAGA-GFP TGF-b reporter, GFP fluorescence, 18 h; cells stimulated with TGF-beta, 500 pg/mL; Potency, µM (highest dose often 46.1 µM), for inactives: top-dose activity, negative = inhibition, most hits filed as inhibitors; 1,600 compounds, 63% hits; note: potency is the fitted concentration of half-maximal effect; % is set by controls: 0 for no effect and ±100 for the full control effect; nearly all actives have a fitted effect of over 65% in size
# HepG2 tox-2 – HepG2 cytotoxicity, TGF-b inhibitor counterscreen. shares compounds with TGFb SMAD3 inh. HepG2 CAGA-GFP viability, ATP luminescence, 18 h; cells stimulated with TGF-beta, 500 pg/mL. Potency, µM (doses to about 46.1 µM), for the others: top-dose activity, negative = cytotoxicity, hits mostly inhibitors. 1,600 compounds, 27% hits; note: potency is the fitted concentration of half-maximal effect; % is set by controls: 0 for no effect and ±100 for the full control effect; nearly all actives have a fitted effect of over 70% in size
# CCL64 TGFb inh – orthogonal confirmation of TGF-b inhibitors in CCL64 cells | CCL64 CAGA-GFP reporter, TGF-b stimulated, GFP fluorescence, 18 h | 1,600 compounds, 41% hits | AID 720536 | Potency, µM (titrated, usually from 46.1 µM), for inactives: top-dose activity, negative = inhibition, hits mostly inhibitors | shares compounds with TGFb SMAD3 inh; note: potency is the fitted concentration of half-maximal effect; nearly all actives have a fitted effect of over 65% in size
# COP TGFb inh – TGF-b inhibition validated with COP promoter; 1,600 compounds, 3% hits; shares compounds with TGFb SMAD3 inh; Potency, µM (series often up to 46.1 µM), without a hit: top-dose activity, negative = inhibition, most hits filed as inhibitors; AID 720537; HepG2 COP-GFP TGF-b reporter, GFP fluorescence, 18 h; cells stimulated by added recombinant TGF-beta; note: potency is the fitted concentration of half-maximal effect; nearly all actives have a fitted effect of over 70% in size
# * = called active by the depositor; i = inactive; ? = inconclusive; nt = no result given. Unless noted, calls come from the whole dose curve; as a rule, active = well fitted curve in the direction sought with a large enough effect; inconclusive = small, poorly fitted or top-dose-only effect, or another doubt; inactive = no such curve, though single readings can be large; an effect the other way counts as inactive or inconclusive.
SMILES,ATXN2 expr inh,LDHA inh,TGFb SMAD3 inh,ATXN viability,mIDH1 inhibitor,HepG2 tox-1,TGFb confirm,HepG2 tox-2,CCL64 TGFb inh,COP TGFb inh
CCCC(=O)NC(=S)Nc1cccc(Cl)c1N1CCCCC1,?,1.4,7.94µM*,?,7.4%,-87.4%,14.6µM*,?,?,51.1%
COc1cc(/C=C2\COC/C(=C\c3cc(OC)c(OC)c(OC)c3)C2=O)cc(OC)c1OC,3.16µM*,3.2,0.631µM*,?,-4.3%,3.55µM*,1.3µM*,1.3µM*,1.3µM*,51.8%
O=C(NCc1ccco1)c1nc2c(nnn2Cc2ccccc2Cl)c(=O)[nH]1,15.8µM*,1.8,2.82µM*,?,-3.4%,-34.3%,5.8µM*,?,8.2µM*,26.9%
COc1ccc(C(=O)C[n+]2ccccc2Cl)cc1,nt,nt,?,nt,nt,-54.0%,nt,nt,nt,nt
O=C(c1c[nH]c(C(=O)N2CCN(c3ccccc3F)CC2)c1)c1cccc(Cl)c1Cl,nt,-5.6,10µM*,i,-2.1%,-5.3%,11.6µM*,?,?,70.0%
CCOC(=O)c1ccc(-c2c(-c3ccc(OC)cc3)oc(=O)c3cc(OC)c(OC)cc23)cc1F,0.8%,0.3,-2.4%,i,5.7%,0.8%,nt,nt,nt,nt
Clc1nc(Cl)nc(N(c2ccccc2)c2ccccc2)n1,-1.4%,-2.8,?,i,3.3%,-45.6%,?,?,?,35.5%
O=[N+]([O-])c1cccc(S(=O)(=O)Nc2nc3ccccc3nc2Nc2cccc(S(=O)(=O)N3CCCCC3)c2)c1,?,-5.0,4.47µM*,?,?,-31.6%,3.26µM*,6.51µM*,2.91µM*,0.9%
Cc1cc(C)c2sc(N(CCCN(C)C)C(=O)c3ccc(S(=O)(=O)N(C)Cc4ccccc4)cc3)nc2c1,?,2.0,?,nt,1.4%,-113.9%,nt,nt,nt,nt
COc1ccc(C(=O)O)cc1CN1CCCCC1,nt,1.4,nt,nt,nt,nt,nt,nt,nt,nt
O=C(C1CCCCC1)N1CCOc2ccc(CN3CCN(Cc4ccccn4)CC3)cc2C1,nt,nt,nt,i,nt,nt,nt,nt,nt,nt
CCOC(=O)c1c(C)nc2ccc(Cl)cc2c1-c1ccccc1,-37.1%,-2.0,?,i,5.9%,-37.6%,nt,nt,nt,nt
CCOc1ccc(NC(=O)COc2ncnc3c(Cl)cc(Cl)cc23)c([N+](=O)[O-])c1,nt,7.3,nt,nt,nt,nt,nt,nt,nt,nt
O=C1NC(Cc2ccc(O)cc2)c2nc3cc(F)c(F)cc3c(=O)n2-c2cc3ccccc3cc21 (configuration not stated),?,3.8,15.8µM*,nt,-9.1%,-19.7%,?,?,?,62.3%
Cc1cccc(NC(=S)NNc2ncc(C(F)(F)F)cc2Cl)c1,?,-5.1,?,i,-1.0%,-36.6%,nt,nt,nt,nt
C=C(C)c1cccc(C(C)(C)NC(=O)Nc2nnc(C(C)C)s2)c1,nt,-11.1,8.91µM*,?,-3.9%,8.4%,?,0.3%,-6.2%,-0.8%
Cc1ccc(SC2=C(N(C)C)C(=O)c3ccccc3C2=O)cc1,?,35.3,10µM*,?,22.9%,-49.7%,?,-21.1%,20.6µM*,43.1%
CCOc1cc(/C=N/Nc2nc3ccccc3[nH]2)cc(Br)c1OCC(=O)N(C)C,?,-6.4,8.91µM*,?,-6.0%,17.7%,11.6µM*,?,?,20.2%
CC1CCCC(C)N1/N=C/c1ccccc1F (configuration not stated),5.7%,-22.3,33.2%,i,-11.3%,12.8%,nt,nt,nt,nt
COc1cc(NC(=O)c2ccccc2)ccc1NC(=O)c1cc2ccccc2o1,?,-3.8,?,?,7.4%,-4.4%,nt,nt,nt,nt
NC(c1csc(NC(=O)Nc2ccc(OC(F)(F)F)cc2)n1)C1CCCCC1 (configuration not stated),?,-14.2,8.91µM*,?,nt,7.94µM*,?,18.4µM*,20.6µM*,?
COc1ccc(-c2cc3nc(NCC4CCCCC4)n(C)c(=O)c3s2)cc1OC,?,-4.6,10µM*,?,nt,-28.5%,?,?,?,64.9%
CNC(=S)N/N=C/c1cc(C)n(-c2ccc(Cl)c(Cl)c2)c1C,0.3%,-6.8,12.6µM*,i,-4.3%,-3.1%,20.6µM*,?,?,33.7%
O=C(Nc1cccc(C(F)(F)F)c1)Nc1ccc(N2CCCC2)c(S(=O)(=O)Nc2ccccc2Cl)c1,?,-5.0,2.82µM*,?,2.4%,-56.1%,4.11µM*,9.2µM*,5.17µM*,99.6%
O=C1Cc2c([nH]c3ccc([N+](=O)[O-])cc23)-c2ccccc2N1,?,-2.4,0.501µM*,?,1.0%,21.2%,0.164µM*,0.291µM*,1.3µM*,-10.9%
Cc1ccc(C)c(N(C(=O)Cc2cccs2)C(C(=O)NC2CCCC2)c2ccc(C)o2)c1 (configuration not stated),-2.5%,-2.9,-11.3%,i,-28.5%,-2.7%,nt,nt,nt,nt
CCCc1nc([N+](=O)[O-])c(S(=O)(=O)c2ccccc2)n1CC(C)C,?,-3.0,10µM*,?,2.1%,-64.1%,20.6µM*,?,16.4µM*,28.4%
CCOC(=O)c1ccc(-n2[nH]c(-c3ccccc3)cc2=O)cc1,?,8.1,?,i,4.1%,10µM*,16.4µM*,?,?,45.2%
FC(F)Oc1ccc(-c2csc(=Nc3cccnc3)n2CC2CCCO2)cc1 (configuration not stated),-27.4%,-10.2,?,i,-5.8%,-54.1%,12.1%,-29.8%,-4.7%,23.9%

# Screening data from PubChem BioAssay.
